The supplement of paper PMC11417369
± gives the standard deviation of the averaged measurements. In all, about 25,000 sequences were measured (“ln(normalized median fluorescence intensity)”: median about 10, highest 2% from about 12 on). The sample as a whole holds a higher share of the highest values than the screen did.

Tested on: PfAP2-G AP2 domain (GST-tagged)
Test: gcPBM binding intensity (ln(normalized median fluorescence intensity)); higher = stronger DNA binding
Method in brief: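 Plasmodium falciparum DNA-binding domains carrying a GST tag were expressed in E. coli and applied for 1 h, at about 25 μg on average, to an Agilent 4 × 180k array. The array held primer-extended double-stranded 36-bp intergenic genomic probes together with negative controls, and binding took place in 1× PBS with 1% milk, 0.2 mg/ml BSA, 0.5% salmon testes DNA and 0.03% Triton X-100. An Alexa488 anti-GST antibody detected bound protein, and the array was scanned at 488 nm. Binding intensity is taken as the highest Masliner-normalised natural-log median intensity across replicate spots of either probe orientation.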

Sequence | gcPBM binding intensity (ln)
TATAATAATAATTATTGTACGATTAGGTTAATTCAT [XGTACX_site1984] | 11.1 ± 0.7
GTAAACAATTATGAACGTACATAAAATAAATGAACA [XGTACX_site7159] | 11.3 ± 0.85
AGATAAAATATATACACACACATAAATACGTACAAA [CACACA_site1086] | 11.8 ± 1
TATAAATAGAGGAAGCGTACATATATATATATATAT [XGTACX_site4993] | 11.3 ± 1
TATACAAAATATTTTACACACACATATATATACATA [CACACA_site2616] | 10.01 ± 0.057
TATTTACATTTTAGTAGTACATATATGTATATATAT [XGTACX_site6839] | 11.3 ± 0.79
AATTATTCTATATATTGTACATGTTTGTTTTTTTTT [XGTACX_site3130] | 10.9 ± 0.42
GGGGGGGGAGGGTGAATACACACGTAATAATCATAA [CACACA_site1716] | 11.6 ± 0.94
CATACATATACTTTGTGTACATATATATATTATATA [XGTACX_site97] | 11.4 ± 0.78
TCCTTAAAATATGGTTGTACGTACATCCTAGGTGTT [XGTACX_site7068] | 11.7 ± 0.97
ATATATATAATATAGGTGCACTACTTATTTAAAAAA | 10.5 ± 0.36
TATATATATATATTGACACACATGTATTTCAATATT [CACACA_site2832] | 10.1 ± 0.21
GAAAGAATAAAATTTACACACATATATATATACATA [CACACA_site2250] | 9.745 ± 0.035
AAAAAAATAAAACACATACATATATGTATATATATA [GTGCAC_negctrl_site390] | 9.77 ± 0.2
TATTATAATATTTATACACACATAATTTTGATAAAT [CACACA_site583] | 9.95 ± 0.16
TTTTATGAAAAATGGCTTATCTGTAAAGAAGTGGAG [CACACA_negctrl_site1586] | 10.3 ± 0.36
TATATTTCAGGGGGGAGTACAAATTTTTTTATATAA [XGTACX_site1600] | 11.8 ± 0.87
TTTTTTAAATTTTGAATTATAACTACATTAAAGAAA [GTGCAC_negctrl_site279] | 9.8 ± 0.33
ATATGCCTAATAAAATGTACGTTTGTTTTATTTATT [XGTACX_site3833] | 11 ± 0.49

Sequence | gcPBM binding intensity (ln)
TTTGAACTTTTATATACACACATTATTATAGTATAG [CACACA_site6851] | 10.04 ± 0.071
GAGTTAATATTTAAAAGTACAAGATGAATGTAAAAA [XGTACX_site5810] | 11.3 ± 0.78
TATATATATTTATACACACAAACATAATACTACTTA [CACACA_site2022] | 10.3 ± 0.22
ATAACATAAGGAAATACACACATATATAAGTATATA [CACACA_site778] | 10.02 ± 0.021
TACTATGCCCCATATAAACACACAAATAAAAAGAAT [CACACA_site8857] | 10.2 ± 0.21
AAGGCATACAATACCTGTACGCAACCTTAAAAAGAA [XGTACX_site6070] | 11.5 ± 0.91
TATTAAAAGGTGAGTACACACATATATGTGTATATA [CACACA_site7070] | 11.4 ± 0.83
CCTCCCATTTTTACACGTACACATTTAAAATAGACT [XGTACX_site5640] | 11.7 ± 1.1
TTTGTCATTTTATTATGTACTCAGCATATAGGGGGG [XGTACX_site505] | 11.7 ± 0.66
TTTCATGTTTTAAAGTGTACATAAATATATTATATG [XGTACX_site3367] | 11.5 ± 0.89
TATATATATCTGTACACACACACATATAAATAAATA [CACACA_site4405] | 11.4 ± 1
TATTTATAAAAATATACACACATACAAATATGCATA [CACACA_site4555] | 9.815 ± 0.007
ATATGTTTTAAGTGTACACATATAATGTATTTTGTT [CACACA_site4929] | 11.6 ± 0.9
TTCGACGAGAGCAAGTGTACTCTTGAATAATTTATA [XGTACX_site7613] | 11.3 ± 0.9
GTATGTATGTATGTATGTACGTATGTATGTATATAT [XGTACX_site3369] | 11.6 ± 0.98
TAGCGCATAAAAAAAAAAAAATATATACTAATAAAT [GTGCAC_negctrl_site276] | 9.57 ± 0.071
AAAATTTTTTACTTTACACACATTTTGTATATTTTG [CACACA_site1730] | 9.98 ± 0.23
AACGATATATGTACTACACACATTATGTCATCCTAT [CACACA_site2464] | 11.5 ± 0.83
AAAAAAAAAAGGTGTACATGCAAAATAAATTCTTAA [TGCATGCA_site556] | 11.6 ± 1.1

Sequence | gcPBM binding intensity (ln)
AAAATAAACCCAGACACACTCATTAAAAAATATCAT [CACACA_site5903] | 9.95 ± 0.099
ATATATATATAATTTGTACACACAAATATGCATATA [CACACA_site9136] | 11.3 ± 0.88
ATTGATAAATTAACTAGTACACATATAAATATATTA [XGTACX_site2325] | 11.3 ± 0.93
TGTTGTATTTTTACAACACACATTTAATCCATTTAA [CACACA_site1507] | 10 ± 0.27
CTTTTAATTATAAAATGTACTTAAAAATAATAATAC [XGTACX_site635] | 11.1 ± 0.88
AAAAATTTATTTTGTTTTTTAAGATTTTTTTTTTTT [CACACA_negctrl_site1210] | 9.46 ± 0.028
AAAAATTACCCTTGTGTACACATATATTATCTGTAT [CACACA_site4513] | 11.6 ± 0.95
CCCCCCGTGTTATATACACACATAATCAAATAAAAT [CACACA_site4111] | 11.8 ± 0.99
TATTTTTACCCATAAAGTACACATAAATATAAAATA [XGTACX_site177] | 11.5 ± 1
ACGTTTTTGAGTAGTACACACACAATAAGGATGGAT [CACACA_site9044] | 11.5 ± 0.97
AAAAAAAATAATAATACACACAATATGATATGTACA [CACACA_site850] | 10.4 ± 0.17
AAAATTTCTTTTTTTTGTACATATATAATAATATAT [XGTACX_site7107] | 10.9 ± 0.62
AATTTAATATAATGCACACATAAAAAAAAAATCAAA [CACACA_site1] | 10.1 ± 0.18
TTTCCTTATTAAAACACACAAATACATTATTTAATC [CACACA_site7080] | 9.875 ± 0.035
TGAAAAGAAAACACATGTACAAATATATAAATATAA [XGTACX_site6098] | 10.8 ± 0.35
TAAATTATAATATGCACACAAAATGTTATATTAAAA [CACACA_site376] | 9.97 ± 0.26
GATAATAATAAGTGTACACATATATTTAGAAGAGTA [CACACA_site4245] | 11.5 ± 0.85
TACATACACAAATACACACACAAATACATACACAAA [CACACA_site704] | 10.2 ± 0.41
